Assay results from PubChem BioAssay.
Calls of active or inactive are those of the source.

Assays:
[1] = small molecules captured by biotinylated probe aFSTL3 – biochemical, small-molecule microarray, fluorescence 635/667, stem cell growth factor project, primary screen (AID 1064); details: higher = more signal;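 note: measures binding of the biotinylated anti-FSTL3 antibody to printed compounds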
[2] = binders from COS7 lysate, DM2A8 probe, primary screen, torsin A project, cell lysate, small-molecule microarray, fluorescence 635/667 (AID 1065); details: higher = more signal, COS7 lysate expressing mutant human TOR1A
[3] = small molecules captured by biotinylated probe aFGF2 – biochemical, small-molecule microarray, fluorescence 635/667, stem cell growth factor project, primary screen (AID 1067); details: higher = more signal;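 note: measures binding of biotinylated aFGF2 protein to printed compounds on slides; z-score merges feature fluorescence and signal-to-noise across triplicate slides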
[4] = small molecules captured by biotinylated probe aFGF10 – biochemical, small-molecule microarray, fluorescence 635/667, stem cell growth factor project, primary screen (AID 1071); details: higher = more signal;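 note: score merges 667 nm spot intensity and signal to noise from triplicate slides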
[5] = target: Neurogenic locus notch homolog protein 2 (Homo sapiens) (UniProt Q04721); test: small molecules binding Notch2 protein – biochemical, small-molecule microarray, 635 nm fluorescence, stem cell growth factors, primary screen (AID 1073); details: higher = more signal
Chain of Neurogenic locus notch homolog protein 2 (Homo sapiens) (Q04721 whole entry, looked up, canonical isoform): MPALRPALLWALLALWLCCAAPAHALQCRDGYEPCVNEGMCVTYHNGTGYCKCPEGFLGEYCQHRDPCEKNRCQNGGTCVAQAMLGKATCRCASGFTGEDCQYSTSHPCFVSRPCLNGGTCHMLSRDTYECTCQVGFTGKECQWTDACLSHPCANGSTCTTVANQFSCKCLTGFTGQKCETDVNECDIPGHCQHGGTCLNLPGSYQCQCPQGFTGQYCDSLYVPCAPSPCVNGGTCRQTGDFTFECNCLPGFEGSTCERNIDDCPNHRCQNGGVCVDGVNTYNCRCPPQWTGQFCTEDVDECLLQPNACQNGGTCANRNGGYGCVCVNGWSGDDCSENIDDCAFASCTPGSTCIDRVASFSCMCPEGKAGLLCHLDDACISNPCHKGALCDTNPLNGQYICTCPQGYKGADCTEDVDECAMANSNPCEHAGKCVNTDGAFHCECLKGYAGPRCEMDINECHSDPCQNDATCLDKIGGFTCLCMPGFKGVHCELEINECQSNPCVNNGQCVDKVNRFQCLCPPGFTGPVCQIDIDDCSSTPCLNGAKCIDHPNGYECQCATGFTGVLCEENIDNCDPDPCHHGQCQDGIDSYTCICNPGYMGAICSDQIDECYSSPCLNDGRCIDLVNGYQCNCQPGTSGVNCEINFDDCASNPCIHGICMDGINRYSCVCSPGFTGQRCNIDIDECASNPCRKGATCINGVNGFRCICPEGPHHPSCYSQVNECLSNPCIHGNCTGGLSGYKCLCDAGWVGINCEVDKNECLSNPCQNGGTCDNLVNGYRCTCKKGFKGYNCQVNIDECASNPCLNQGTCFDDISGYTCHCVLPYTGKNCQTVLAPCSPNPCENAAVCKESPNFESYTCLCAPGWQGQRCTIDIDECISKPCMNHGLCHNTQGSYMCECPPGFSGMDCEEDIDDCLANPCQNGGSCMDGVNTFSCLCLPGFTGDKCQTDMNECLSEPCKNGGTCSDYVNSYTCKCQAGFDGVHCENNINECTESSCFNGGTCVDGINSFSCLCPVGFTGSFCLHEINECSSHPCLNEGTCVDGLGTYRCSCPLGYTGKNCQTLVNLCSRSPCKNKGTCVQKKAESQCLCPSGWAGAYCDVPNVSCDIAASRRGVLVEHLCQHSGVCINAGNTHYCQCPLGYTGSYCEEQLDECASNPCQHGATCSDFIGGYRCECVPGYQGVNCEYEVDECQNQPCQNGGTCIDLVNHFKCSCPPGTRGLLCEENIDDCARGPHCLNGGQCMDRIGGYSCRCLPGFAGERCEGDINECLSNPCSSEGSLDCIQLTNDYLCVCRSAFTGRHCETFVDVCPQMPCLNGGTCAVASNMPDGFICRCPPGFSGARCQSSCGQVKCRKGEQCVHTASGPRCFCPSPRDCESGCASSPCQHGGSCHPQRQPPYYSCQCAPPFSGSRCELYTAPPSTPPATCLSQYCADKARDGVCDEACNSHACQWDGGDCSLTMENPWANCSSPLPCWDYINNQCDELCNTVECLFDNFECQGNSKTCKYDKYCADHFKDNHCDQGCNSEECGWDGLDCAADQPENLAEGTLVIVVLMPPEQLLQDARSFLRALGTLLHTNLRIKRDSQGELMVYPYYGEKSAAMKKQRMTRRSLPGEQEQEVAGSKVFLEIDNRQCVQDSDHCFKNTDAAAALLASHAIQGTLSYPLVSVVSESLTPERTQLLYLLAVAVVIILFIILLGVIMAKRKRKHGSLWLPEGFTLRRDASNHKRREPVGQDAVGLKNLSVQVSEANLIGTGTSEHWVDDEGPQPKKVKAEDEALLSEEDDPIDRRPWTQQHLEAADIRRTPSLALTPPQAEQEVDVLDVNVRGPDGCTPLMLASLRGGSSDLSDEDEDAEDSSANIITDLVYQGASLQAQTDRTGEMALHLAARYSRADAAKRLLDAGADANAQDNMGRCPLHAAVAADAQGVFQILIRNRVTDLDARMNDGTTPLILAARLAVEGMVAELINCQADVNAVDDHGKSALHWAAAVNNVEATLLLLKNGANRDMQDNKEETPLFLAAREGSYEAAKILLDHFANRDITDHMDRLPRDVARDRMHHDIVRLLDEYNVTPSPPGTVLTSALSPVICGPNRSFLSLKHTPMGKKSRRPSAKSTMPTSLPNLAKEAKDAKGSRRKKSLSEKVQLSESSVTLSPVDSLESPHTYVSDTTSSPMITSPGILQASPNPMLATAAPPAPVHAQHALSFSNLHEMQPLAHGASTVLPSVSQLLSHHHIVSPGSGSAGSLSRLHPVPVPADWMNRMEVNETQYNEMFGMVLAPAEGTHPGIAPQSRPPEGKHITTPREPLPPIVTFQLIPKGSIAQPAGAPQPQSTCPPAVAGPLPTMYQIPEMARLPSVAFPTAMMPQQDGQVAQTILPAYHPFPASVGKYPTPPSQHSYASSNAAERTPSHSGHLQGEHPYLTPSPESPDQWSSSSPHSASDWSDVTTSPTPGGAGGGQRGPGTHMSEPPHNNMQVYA

[6] = target: Pro-neuregulin-1, membrane-bound isoform (Homo sapiens) (UniProt Q02297); test: small molecules binding neuregulin-1 protein – biochemical, small-molecule microarray, fluorescence 635/667, psychiatric disease protein project, primary screen (AID 1075); details: NRG1 binding, 635 nm fluorescence, higher = more signal;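 note: score combines 667 nm spot fluorescence with signal to noise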
Chain of Pro-neuregulin-1, membrane-bound isoform (Homo sapiens) (Q02297 whole entry, looked up, the tested form may be a part, canonical isoform): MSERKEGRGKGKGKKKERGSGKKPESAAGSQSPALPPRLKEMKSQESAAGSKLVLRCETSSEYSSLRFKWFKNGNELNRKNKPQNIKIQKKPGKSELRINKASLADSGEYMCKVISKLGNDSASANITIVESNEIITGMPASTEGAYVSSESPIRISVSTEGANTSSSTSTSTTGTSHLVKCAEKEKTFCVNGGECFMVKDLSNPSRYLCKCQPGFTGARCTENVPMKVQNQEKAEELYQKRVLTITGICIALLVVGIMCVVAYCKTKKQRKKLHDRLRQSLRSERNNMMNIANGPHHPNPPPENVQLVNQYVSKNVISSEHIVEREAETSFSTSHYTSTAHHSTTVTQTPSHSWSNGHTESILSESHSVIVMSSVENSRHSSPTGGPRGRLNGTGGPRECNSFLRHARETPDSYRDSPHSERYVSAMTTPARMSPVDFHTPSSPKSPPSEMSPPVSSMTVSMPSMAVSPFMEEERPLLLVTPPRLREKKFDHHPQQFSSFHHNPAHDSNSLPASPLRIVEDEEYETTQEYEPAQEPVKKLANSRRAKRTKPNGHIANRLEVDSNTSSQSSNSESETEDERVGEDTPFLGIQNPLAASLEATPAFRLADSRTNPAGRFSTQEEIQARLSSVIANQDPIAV

[7] = test system: Neuregulin-1 EGF-like domain; test: small molecules binding NRG1 EGF domain – biochemical, small-molecule microarray, 635 nm fluorescence, primary screen (AID 1081); details: higher = more signal;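 note: binding of the protein to compounds printed on small-molecule microarray slides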
[8] = FRG1 expression reporter modulators in myotubes – cell-based, C2C12 myotubes, firefly/Renilla luciferase, luminescence, FRG1 inhibition for FSHD, primary screen (AID 1084); details: FRG1 promoter luciferase, higher = more signal, called active from +8 up or from −8 down
[9] = small molecules captured by biotinylated probe aFST – biochemical, small-molecule microarray, fluorescence 635/667, stem cell growth factor project, primary screen (AID 1086); details: higher = more signal;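 note: score merges 667 nm fluorescence with signal-to-noise of each printed compound spot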
[10] = binders of probe aHhip on microarray, primary screen, stem cell growth factor project, biochemical, small-molecule microarray, fluorescence 635/667 (AID 1087); details: higher = more signal;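 note: score merges spot fluorescence at 667nm with spot signal to noise ratio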

Row | SMILES | composite z-score [1] | composite z-score [2] | composite z-score [3] | composite z-score [4] | composite z-score [5] | composite z-score [6] | composite z-score [7] | z-score [8] | composite z-score [9] | composite z-score [10]
1 | CCOC(=O)C1=CCC(c2cccn2C(=O)OC(C)(C)C)N(S(=O)(=O)c2ccc(C)cc2)C1 (stereo not given) | 1.3 | 0.42 | 0.0267 | 0.243 | 0.884 | 1.7 | 1.18 | -2.99 (inactive) | 0.67 | 1.07
2 | COC(=O)C(CC#Cc1ccc2c(c1)[C@]1(C(=O)N2)[C@H](C(N)=O)[C@H]2C(=O)O[C@H](c3ccccc3)[C@H](c3ccccc3)N2[C@@H]1c1ccccc1OCCO)C(=O)OC | 0.29 | 1.81 | -0.0122 | 0.765 | -0.21 | 1.67 | 1.4 | 1.69 (inactive) | -0.275 | -0.0994
3 | C=CCNC(=O)[C@H]1[C@@H]2C(=O)O[C@@H](c3ccccc3)[C@@H](c3ccccc3)N2[C@@H](c2ccc(OCCO)cc2)[C@]12C(=O)N(C(=O)OCCOC)c1ccc(C#CCC(C(=O)OC)C(=O)OC)cc12 | 1.55 | 0.948 | 0.18 | 1.1 | 0.881 | 1.63 | 1.19 | 0.9 (inactive) | 0.725 | 1.58
4 | O=C1c2ccccc2[C@@]2(Cc3ccccc3N(CC(F)(F)F)C2=O)[C@H](c2ccc(CO)cc2)N1Cc1ccccc1 | 0.386 | 0.0025 | -0.124 | 0.316 | -0.661 | 0.0876 | -0.533 | 0.605 (inactive) | -0.0539 | -0.129
5 | CCOC(=O)C[C@H]1[C@H](OC(=O)c2cc3ccccc3oc2=O)[C@@H](NC(=O)Cc2ccc(OC)cc2)c2cc(OCCCO)ccc2N1C(=O)Cc1ccc(OC)cc1 | -0.545 | 0.58 | -0.125 | 0.527 | 0.791 | 0.185 | 0.507 | -1.39 (inactive) | 1.43 | -0.179
6 | CCOC(=O)C[C@H]1[C@H](OC(=O)c2ccc(-c3ccccc3)cc2)[C@@H](NC(=O)C2CCCCC2)c2cc(OCCCO)ccc2N1C(=O)Cc1ccc(OC)cc1 | -0.114 | 0.279 | -0.0369 | 0.0887 | 0.215 | 0.157 | -0.481 | -0.054 (inactive) | 0.241 | 0.0722
7 | CC[C@@H](O[Si](C#C[Si](C(C)C)(C(C)C)C(C)C)(C(C)C)C(C)C)c1cn([C@H](C)c2ccccc2)nn1 | -0.51 | 0.488 | -0.0797 | 0.663 | 0.728 | 0.284 | 0.739 | -0.0777 (inactive) | 0.129 | 0.115
8 | [N-]=[N+]=Nc1ccccc1C[C@]1(C(=O)N2CCCCC2)N=C(c2ccc(OCCCO)cc2)O[C@H]1c1ccccc1 | 0.484 | 0.593 | -0.0332 | 1.21 | 1.36 | 0.733 | 1.08 | -3.1 (inactive) | 0.933 | 0.154
9 | CN(C)CCCCNC(=O)[C@H]1C[C@H]2C(=O)N[C@@H](CCCCN(C)C)C(=O)N2[C@H]1c1ccc(O)cc1 | -0.162 | 0.857 | -0.215 | 0.301 | -0.0742 | -0.121 | 0.763 | -0.354 (inactive) | -0.349 | -0.16
10 | COC(=O)[C@@]1(Cc2ccccc2)[C@H]2c3cc(C(=O)N(C)C)n(CCF)c3C[C@H]2CN1C(=O)c1ccccc1 | 1.57 | 2.12 | 0.181 | 0.103 | 1.31 | 2.17 | 0.592 | 1.52 (inactive) | 0.974 | -0.0296
11 | O=C(c1ccccc1)N1Cc2ccccc2C[C@@]2(N=C(c3ccc(OCCCO)cc3)O[C@H]2c2ccccc2)C1=O | -0.302 | 0.564 | -0.0538 | 0.458 | 1.13 | 1.05 | 1.21 | -3.39 (inactive) | 0.229 | 0.201
12 | COc1ccc([Si](C)(C)[C@@H]2[C@@H](CC(=O)N3CCC[C@H]3CO)O[C@]3(C(=O)N(Cc4cccc(N5C(=O)c6cccc7cccc5c67)c4)c4ccccc43)[C@H]2C)cc1 | -0.401 | 0.342 | -0.0666 | 0.219 | -0.321 | 1.22 | 1.06 | -1.01 (inactive) | 0.019 | -0.0618
13 | CC(CO)N1C(=O)[C@@H]2[C@H]3C(=O)OCC=C[C@H]3OC23C=CCN(c2ccc4ccccc4c2)C(=O)[C@@H]13 (stereo not given in full) | 0.865 | -1.47 | -0.149 | -0.451 | -1.19 | -1.2 | 0.632 | 0.621 (inactive) | -0.946 | -0.0994
14 | COc1ccc(C(=O)Nc2ccc(CN3C(=O)[C@@]4(O[C@@H](CC(=O)N(CCO)Cc5ccccc5)[C@H]([Si](C)(C)c5ccc(OC)cc5)[C@H]4C)c4ccccc43)cc2)cc1 | -0.0679 | 0.378 | -0.135 | 0.086 | -0.769 | 0.984 | 0.921 | -2.13 (inactive) | -0.263 | -0.0074
15 | O=C1O[C@H](c2ccccc2)[C@H](c2ccccc2)N2[C@H]1[C@@H](C(=O)Nc1nc3ccccc3s1)[C@]1(C(=O)Nc3ccccc31)[C@H]2c1ccccc1OCCO | -0.249 | -0.0611 | 0.0084 | 0.12 | 1.15 | 1.42 | 1.02 | 1.62 (inactive) | -0.0275 | -0.0994
16 | [N-]=[N+]=Nc1ccccc1C[C@]1(C(N)=O)COC(c2ccc(OCCCO)cc2)=N1 | 1.05 | -0.455 | 0.0247 | 0.149 | 0.278 | 1.81 | 1.34 | 3.48 (inactive) | 0.236 | -0.0618
17 | C=CCOC(=O)[C@@H]1[C@H]2C(=O)O[C@H](c3ccccc3)[C@H](c3ccccc3)N2[C@H](c2ccc(OCCOC(=O)[C@H]3C[C@H]4C(=O)N[C@@H](CCCCN(C)C)C(=O)N4[C@H]3c3cccc(OCCO)c3)cc2)[C@@]12C(=O)Nc1ccccc12 | 1.24 | 0.596 | 0.031 | -0.629 | -1.13 | 1.96 | 0.815 | 1.02 (inactive) | -0.651 | -0.166
18 | O=C1NC(=O)C2C1C=CC(C(O)C(O)CO)N2Nc1ccccn1 (stereo not given) | -0.304 | -0.0729 | -0.154 | 0.383 | 0.864 | 0.548 | 0.515 | -0.708 (inactive) | 0.0126 | -0.191
19 | CN1C(=O)C2C=CC(C(O)c3ccc(I)cc3)N(N(c3ccccc3)c3ccccc3)C2C1=O (stereo not given) | 0.75 | -0.272 | -0.0507 | -0.454 | 0.333 | 0.495 | -0.0493 | 0.586 (inactive) | 0.428 | -0.176
20 | O=C1O[C@H](c2ccccc2)[C@H](c2ccccc2)N2[C@H]1[C@@H](C(=O)N1CCN(c3ncccn3)CC1)[C@]1(C(=O)Nc3ccc(C#CC4(O)CCCCCC4)cc31)[C@H]2c1ccc(O)cc1 | 0.406 | 2.01 | -0.0125 | 1.04 | 0.607 | 1.54 | 1.28 | 0.0132 (inactive) | 0.0718 | -0.0645
21 | CN1C(=O)C2C=CC(C(O)COCc3ccccc3)N(Nc3ccc([N+](=O)[O-])cc3[N+](=O)[O-])C2C1=O (stereo not given) | 0.0982 | -0.0795 | 0.0952 | 0.475 | 0.172 | 0.0948 | 0.752 | 1.16 (inactive) | 0.329 | -0.167
22 | CCOC(=O)C[C@H]1[C@H](OC(=O)c2ccccc2-c2ccccc2)[C@@H](NC(=O)CC(C)C)c2cc(OCCCO)ccc2N1C(=O)c1ccccc1 | -0.565 | 0.115 | -0.0632 | 0.351 | 0.527 | 0.092 | 0.606 | 0.077 (inactive) | 0.324 | -0.137
23 | CC(C)c1ccc(NN2C(C(O)c3ccccc3)C=CC3C(=O)N(c4ccccc4)C(=O)C32)cc1 (stereo not given) | 0.744 | 0.141 | 0.117 | 0.885 | 1.42 | 0.905 | 0.793 | 1.47 (inactive) | 1.13 | -0.265
24 | COCCOC(=O)N1C(=O)[C@@]2(c3cc(C#CCNC(N)=O)ccc31)[C@H](C(=O)Nc1nc3ccccc3s1)[C@H]1C(=O)O[C@H](c3ccccc3)[C@H](c3ccccc3)N1[C@@H]2c1ccc(O)cc1 | -0.145 | 0.215 | -0.0284 | 0.46 | 0.968 | 0.882 | 0.595 | 0.709 (inactive) | 0.501 | 0.0373
25 | O=C(NCC(F)(F)F)[C@@H]1c2ccccc2C(=O)N(Cc2cc(C(F)(F)F)cc(C(F)(F)F)c2)[C@H]1c1ccc(CO)cc1 | -0.381 | -0.147 | -0.203 | -0.155 | 0.154 | 1.73 | 1.25 | -0.884 (inactive) | -0.192 | -0.0296
26 | COc1ccc([Si](C)(C)[C@H]2[C@H](CC(=O)N3CCC[C@H]3CO)O[C@@]3(C(=O)N(C)c4c(Br)cc(C)cc43)[C@@H]2C)cc1 | 0.536 | 1.88 | 0.336 | 1.04 | 0.284 | 2.51 | 1.41 | -1.39 (inactive) | 1.12 | 0.104
